High-throughput results deposited in PubChem by National Center for Advancing Translational Sciences (NCATS).
This is a sample that favours compounds with a hit; in the whole collection about 2.4% have one here.
D2 ag-1 – activates the human D2 dopamine receptor; activation, % (concentration not given with the values); DiscoveRx PathHunter D2 beta-arrestin, luminescence, 90 min; 100% = 57 uM dopamine signal; P14416; AID 624465; actives 0.084% (n = 360,000); in the data active = activation above about 40%; inconclusive = between about 15% and that limit
Target sequence (P14416 whole entry, looked up): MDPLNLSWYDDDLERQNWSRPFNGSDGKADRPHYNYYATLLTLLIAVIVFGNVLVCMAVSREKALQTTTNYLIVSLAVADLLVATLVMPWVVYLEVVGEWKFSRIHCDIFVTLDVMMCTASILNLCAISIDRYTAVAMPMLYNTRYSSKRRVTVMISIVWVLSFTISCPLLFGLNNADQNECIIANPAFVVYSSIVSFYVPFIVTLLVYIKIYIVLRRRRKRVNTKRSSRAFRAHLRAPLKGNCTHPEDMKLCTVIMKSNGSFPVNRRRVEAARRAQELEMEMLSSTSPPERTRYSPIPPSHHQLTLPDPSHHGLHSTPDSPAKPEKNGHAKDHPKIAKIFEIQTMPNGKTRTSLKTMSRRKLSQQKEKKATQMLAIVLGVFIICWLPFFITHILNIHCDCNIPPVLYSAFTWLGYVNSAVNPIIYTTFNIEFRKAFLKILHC
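DiscoveRx PathHunter D2 beta-arrestin cells (2,100/well) attached overnight, then compound-stimulated 90 min at 37 C in HBSS/10 mM HEPES/0.1% Tween-20 buffer; beta-galactosidase complementation read by luminescence after 1 h at ambient temperature. Dopamine 57 uM final (EC100) as control.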
D2 antagonist – antagonizes the human D2 dopamine receptor. HEK293 TREx D2 cells, calcium flux, dopamine EC80. actives 2% (n = 340,000). P14416. inhibition, % at 10 µM; in the data active = inhibition above about 30%; inactive = below that, where a call was filed; note: 0% is about no effect
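In this primary screen, negative modulation is detected by tracking calcium flux after an EC80 dopamine challenge in inducible HEK293 T-REx D2 cells preexposed to test compound for 180 s.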
D2 PAM-1 – D2 dopamine receptor (human) potentiation; P14416; actives 0.34% (n = 340,000); potentiation, % at 10 µM; AID 485347; HEK293 T-REx D2, calcium flux, EC20 dopamine potentiation;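 active = potentiation over 3 SD above the plate norm, cut at about 30% in these data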; note: 0% is about no effect
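Using a no-wash calcium dye in inducible, force-coupled HEK293 Trex cells expressing D2, we tracked fluorescence each second for 180 s after compound, then for 180 s after EC20 dopamine to detect augmented signalling.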
D2 ag-2 – D2 dopamine receptor (human) agonism | P14416 | HEK293 T-REx D2 cells, calcium flux agonist mode | activation, % at 2 µM | actives 0.53% (n = 340,000) | AID 485358;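 active = activation over 3 SD above normal in the single-dose calcium agonist read, cut at about 30% in these data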; note: 0% is about no effect
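In this primary screen, compounds producing a positive calcium signal within 180 s of addition to tetracycline-induced, force-coupled HEK293 Trex D2 cells are flagged; cells are dye-loaded with a no-wash calcium kit beforehand.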
D2 PAM-2 – human D2 receptor positive allosteric modulation; AID 624464; P14416; DiscoveRx D2 beta-arrestin cells, luminescence, 90 min; 100% = 57 uM dopamine signal; potentiation, % (test concentration not listed); actives 0.23% (n = 360,000); in the data active = potentiation above about 50%; inconclusive = mostly about 30% to 49%
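D2 cells co-treated with compound plus 50 nM dopamine (EC20) for 90 min at 37 deg C to detect potentiation. Beta-arrestin recruitment was read as enzyme-fragment luminescence after 1 h at ambient temperature. Full response was set by 57 uM dopamine.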
* = called active by the depositor; ? = inconclusive; · = no result shown.

SMILES | D2 ag-1 | D2 antagonist | D2 PAM-1 | D2 ag-2 | D2 PAM-2
CC(=O)c1cc(-c2ccccc2)n(CC(=O)NCCc2ccc(C)cc2)c1C | · | · | 1 | 0 | ·
Cc1[nH]c2ccccc2c1C(=O)CN1CCN(C2CCCCC2)CC1 | · | 58* | -43 | -1 | ·
Cc1ccc(S(=O)(=O)CCN2CCN(c3ccccc3)CC2)cc1 | 0 | 30* | -16 | 9 | -12
Cc1cccc(N2CCN(S(=O)(=O)c3nnc(NC(=O)c4ccc(Cl)cc4)s3)CC2)c1 | · | · | 0 | -1 | ·
O=C(CN(C(=O)c1csnn1)c1cccc(F)c1)NCc1ccc2c(c1)OCO2 | -1 | 42* | -18 | 0 | -4
Clc1ccc(OCCCN2CCCCC2)c(Br)c1 | 2 | 38* | -21 | 1 | -46
COc1ccc(CCC(=O)Nc2ccc(S(=O)(=O)N3CCCC3)cc2)cc1OC | -4 | 10 | -2 | -1 | -1
O=C(c1cc(-c2ccc(F)cc2)on1)N1CCCCCC1 | -6 | 10 | 34* | -2 | -4
CCC(=O)N1CCc2cc(S(=O)(=O)NCCC(=O)N3CCN(c4ccccc4)CC3)ccc21 | 8 | 34* | -4 | 5 | -4
COc1ccc(Br)cc1/C=N/NC(=O)CNC(=O)/C=C/c1ccccc1 | -2 | 76* | -26 | 0 | -41
COc1ccc(N(CC(=O)Nc2ccccc2F)S(=O)(=O)c2ccc(OC)c(OC)c2)cc1 | -6 | 2 | 1 | 0 | 1
CC1=CC(C)(C)Nc2ccc(OC(=O)CCN3C(=O)c4ccccc4C3=O)cc21 | ? | -1 | 1 | -1 | 131*
O=c1c2ccccc2n(Cc2ccccc2F)c(=O)n1-c1cccc(F)c1 | · | · | -3 | -1 | ·
CCc1ccc(NC(=O)CSc2nc(=O)n(Cc3ccco3)c3c2CCC3)cc1 | · | · | -1 | 1 | ·
COc1ccc(NC(=O)COc2ccc(C(=O)NC3CCCc4ccccc43)cc2OC)cc1 (stereo not drawn) | -1 | -2 | 36* | -2 | 3
COc1ccccc1N1CCN(C2CCN(C3CCC(c4ccccc4)CC3)CC2)CC1 (stereo not drawn) | · | 45* | -26 | -1 | ·
CCc1ccc(NS(=O)(=O)c2[nH]ncc2C(=O)OC)cc1 | · | · | -2 | -1 | ·
CCOc1cc(C2NC(=O)c3c(sc4c3CCN(C)C4)N2)ccc1OC(=O)c1ccccc1Cl (stereo not drawn) | · | · | 12 | -2 | ·
OCCNC(=S)Nc1ccc2nsnc2c1 | -1 | 31* | -7 | 0 | -7
CC(NC(=O)CCC(=O)Nc1ccccc1O)c1ccccc1 (stereo not drawn) | -3 | · | · | · | -12
Cc1cc(F)c(F)c(C(=O)N2CCC(C)CC2)c1Cl | 1 | 32* | -10 | -1 | 0
Cn1nccc1NC(=O)Nc1ccccc1 | 4 | 7 | 13 | 0 | -7
Clc1cc(Cl)c(OCc2nc(-c3ccccn3)no2)cc1Cl | -3 | -19 | -2 | 2 | -5
O=C(CC1NCCc2ccccc21)Nc1ccc(Cl)cc1 (stereo not drawn) | -1 | 44* | -40 | 5 | -22
O=C(NCc1ccccc1)c1onc(CSc2ccc(Cl)cc2)c1C(=O)NCC1CC1 | 0 | 12 | -9 | 0 | -1
SMILES | D2 ag-1 | D2 antagonist | D2 PAM-1 | D2 ag-2 | D2 PAM-2
O=C(NC1CCN(S(=O)(=O)c2ccc(F)cc2)CC1)c1ccco1 | -5 | 2 | 5 | 0 | -4
CCCOc1cccc(C(=O)NCCNC(=O)c2ccco2)c1 | -5 | 57* | 11 | -1 | 1
COc1ccc(N2CCN(C(CNC(=O)c3ccco3)c3ccco3)CC2)cc1 (stereo not drawn) | -1 | 13 | 10 | 0 | -6
Cc1nc2ccccc2c(=O)n1/N=C/c1ccccc1O | -7 | -15 | -2 | 0 | -4
Cc1cc(NC(=O)CCC(=O)N(CCC(C)C)C(C(=O)NC2CCCC2)c2ccccc2C)no1 (stereo not drawn) | 8 | 51* | -2 | 1 | -1
Cc1ccccc1N1C(=O)CC(Nc2ccc3c(c2)OCO3)C1=O (stereo not drawn) | -6 | 31* | -2 | -1 | -4
O=C(CN1CCCCC1)Nc1ccc(C(F)(F)F)cc1Cl | -2 | -29 | -1 | -1 | 1
C#CCN(C)Cc1ccccc1 | 4 | 32* | 7 | -2 | -9
C=CCNC(=O)c1cc(Cl)ccc1[N+](=O)[O-] | -1 | -3 | -4 | 1 | -32
Cc1ccc(NC(=O)CN(C)C(=O)CSc2ncc(C(F)(F)F)cc2Cl)cc1 | -3 | 93* | -25 | -1 | -23
Cc1cc(C)c(Cn2c(C(O)c3ccccc3)nc3ccccc32)c(C)c1 (stereo not drawn) | · | · | 3 | -1 | ·
C/C(=N\Nc1ccc(Cl)c(C(=O)O)c1)c1ccc(N2CCOCC2)cc1 | -1 | 33* | -1 | 2 | 7
Cc1ccc(S(=O)(=O)N2CC3(O)CN(C(=O)OC(C)C)N(C(=O)OC(C)C)CC3(OC(=O)NCc3ccccc3F)C2)cc1 (stereo not drawn) | 7 | · | · | · | 6
CCOC(=O)C1CCCCN1C(=O)c1ccc2nc(Cc3ccc(OC)cc3)oc2c1 (stereo not drawn) | ? | -18 | 31* | 0 | 2
COc1cc(/C=C(\C#N)C(=O)Nc2ccc(C)cc2)ccc1OCc1cc(=O)n2nc(C)sc2n1 | · | · | · | -1 | ·
CCOC(=O)C(=CNc1ccc(OC)cc1[N+](=O)[O-])C(=O)OCC | 9 | 31* | -4 | 2 | 8
Cc1ccc(C)c(-c2nnc(NC(=O)c3ccco3)o2)c1 | -4 | 41* | -6 | 1 | -9
COc1ccc(CNC(=O)c2cnc3sc4cc(OC)ccc4n3c2=O)cc1 | · | · | 8 | · | ·
CCOc1ccccc1NC(=O)Cn1cnc2onc(-c3ccc(F)cc3)c2c1=O | · | · | 1 | 1 | ·
c1ccc(CN2CCC3(CCCc4ccccc43)CC2)cc1 | -1 | 43* | -13 | 0 | -25
CN1CCN(c2nc(-c3ccccc3)ncc2S(=O)(=O)c2ccccc2)CC1 | -8 | 54* | -22 | -1 | -6
C=CCNc1nc(SC)nc2ccsc12 | -1 | 32* | -4 | 0 | -18
O=C(Nc1ccc2c(c1)OCO2)c1cc(C2CCCCN2C(=O)c2ccc(Cl)cc2)on1 (stereo not drawn) | 7 | · | · | · | -7
O=C(Nc1ccc(Br)cc1F)c1cc2nc(-c3ccco3)cc(C(F)(F)Cl)n2n1 | · | · | 3 | 0 | ·
